Assay results: ChEMBL document CHEMBL3988442, “University of Dundee, Small-Polar-MMV Screening Library” (2021)
Among all 85,000 compounds or so, about 440 (0.52%) showed an effect of 50% or more. What follows is part of a selection rich in strong results, with near analogues and random picks from the rest.

Assay: In vitro enzyme assay to detect hydrolysis of chlorophenol red-beta-D-[…] directly proportional to the number of Toxoplasma stably expressing beta-galactosidase
Format: functional, organism-based, Toxoplasma gondii
Design: scale not given: in the data most compounds retested in dose-response had high values

C[C@H](N)c1ccc(Cl)s1
Percent Effect (50 µM): 6.702%

CCCC(C(=O)OCC)S(N)(=O)=O (stereo not drawn)
Percent Effect (50 µM): -4.644%

CCN(CCO)Cc1ccc(Br)c2cccnc12
Percent Effect (10 µM): 72.7%

Cc1ccc(N)c(C)n1
Percent Effect (50 µM): 4.322%

CCNC(=O)N1CCC(NC(=O)c2ccc(C)o2)CC1
Percent Effect (50 µM): -1.852%

CC(=O)c1cccc(OCC(=O)NC2CCCC2)c1
Percent Effect (50 µM): -4.665%

CCN1CCN(S(=O)(=O)c2c(F)cccc2F)CC1
Percent Effect (50 µM): -8.353%

O=C(NCCCN1CCCC1=O)c1ccc(-n2ccc3ccccc32)s1
Percent Effect (10 µM): 17.83%

NC(=O)c1ccc(NC(=O)CCN2CC(O)C2)cc1
Percent Effect (50 µM): -17.28%

COc1ccc(CC(C)(C#N)NC(C)=O)cc1OC (stereo not drawn)
Percent Effect (50 µM): 14.61%

Cc1ncc(CNCC(C)O)c2cc(C(=O)c3ccc(Br)cc3)oc12.Cl (stereo not drawn)
Percent Effect (10 µM): 12.01%

c1nc(CCNc2nc(C3CC3)nc3c2CCNCC3)c[nH]1
Percent Effect (10 µM): 13.19%

N#CCCN(CCC#N)Cc1ccc(Br)c2cccnc12
Percent Effect (10 µM): 11.15%

CNc1cccc2cccnc12
Percent Effect (50 µM): -1.4%

CC(C)Cn1cc(NC(=O)N2CCCC2)cn1
Percent Effect (10 µM): -15.58%

Cc1noc(CCCNC(=O)c2ccon2)n1
Percent Effect (50 µM): 62.73%

CN(C)C(=O)CN(C)c1ncc(C(F)(F)F)cc1Cl
Percent Effect (50 µM): 0.3926%

Cc1ccc(-c2cc(C(F)(F)F)nc(N3CCOCC3)n2)s1
Percent Effect (10 µM): -3.229%

CN(C)C(=O)c1cc(-c2ccncc2)[nH]n1
Percent Effect (10 µM): -7.126%

CSCC(CCO)NC(=O)c1cc(F)ccc1O (stereo not drawn)
Percent Effect (50 µM): 96.99%

N#CCC1COc2ccccc2O1 (stereo not drawn)
Percent Effect (50 µM): -13.18%

CC(OCCCNC(=O)c1cccnc1O)c1ccccc1 (stereo not drawn)
Percent Effect (10 µM): 39.02%

Cc1cc(NC(=O)NCc2cccnc2OC2CCCC2)n(C)n1
Percent Effect (10 µM): -3.087%

Cc1nccc(C(=O)NCC(C)(C)CN(C)C)n1
Percent Effect (50 µM): 2.804%

CCc1cnc(CNC(=O)NCc2cnn(C)c2)s1
Percent Effect (50 µM): -4.497%

O=C(CCOc1cccc(F)c1)N1CCCC(n2cncn2)C1 (stereo not drawn)
Percent Effect (10 µM): -5.343%

CN(Cc1ccco1)C(=O)Nc1ccc(N(C)C)nc1
Percent Effect (50 µM): 24.04%

COc1ccc(OC)c(NC(=O)N2CC(C)(OC)C2)c1
Percent Effect (50 µM): 3.541%

CCNS(=O)(=O)c1csc(C(=O)Nc2cc(C)on2)c1
Percent Effect (50 µM): 60.53%

O=C(c1cc(C2CC2)n[nH]1)N1CCC2(CCCO2)CC1
Percent Effect (50 µM): 64.63%

N#Cc1ccc(-n2nccc2N)cc1
Percent Effect (50 µM): 92.39%

CCn1nc(C)c2nc(C(C)C)nc(NCC(C)O)c21 (stereo not drawn)
Percent Effect (10 µM): 75.76%

Nc1nccc(N2CCC(c3cc(Cc4ccccc4)n[nH]3)CC2)n1
Percent Effect (10 µM): 46.75%

O=S1(=O)CCC(NC2CCNCC2)C1 (stereo not drawn)
Percent Effect (50 µM): 0.6188%

CCCc1nc(NCC(=O)N2CCOCC2)c2c(n1)c(C)nn2CC
Percent Effect (10 µM): 3.704%

NC(c1ccccc1)C1(CO)CCC1 (stereo not drawn)
Percent Effect (50 µM): 8.034%

COc1cccc(CNCC2CCOC2)c1 (stereo not drawn)
Percent Effect (50 µM): 52.55%

CCN(CC(=O)NC)C(=O)C(C)SC (stereo not drawn)
Percent Effect (50 µM): 23.69%

CN(C)c1ccc(NC(=O)CCc2cccnc2)cn1
Percent Effect (50 µM): -6.854%

CCNC(=O)[C@@H]1C[C@H](N)CN1c1cc(C(F)(F)F)nc(N2CCCC2)n1
Percent Effect (10 µM): 3.581%

Cc1cc(CN(C)C(=O)C2CCCN2S(C)(=O)=O)no1 (stereo not drawn)
Percent Effect (50 µM): -2.48%

CN(Cc1ccc2c(c1)OCCO2)Cc1nnnn1-c1ccccc1
Percent Effect (10 µM): -19.55%

CC(C)COC1CCN(S(=O)(=O)N2CCCC2)CC1
Percent Effect (50 µM): 99.18%

Cc1ccsc1CN(C)C(=O)C(CN)c1ccccc1 (stereo not drawn)
Percent Effect (50 µM): -6.582%

CCN(Cc1c(F)cccc1Cl)c1cc(C2CCNCC2)nc(C)n1
Percent Effect (10 µM): 79.97%

CN(C)S(=O)(=O)N1CC(=O)NCC1(C)C
Percent Effect (50 µM): 14.19%

Clc1ccccc1-c1cc(CNc2ncnc3c2CCNCC3)no1
Percent Effect (10 µM): 22.17%

OCC1(O)CCN(Cc2cc3ccccc3s2)C1 (stereo not drawn)
Percent Effect (50 µM): 15.65%

COC(=O)c1cnc2c(c(C)nn2C)c1OC
Percent Effect (10 µM): 68.54%

COc1ccc2[nH]cc(-c3ccnc(NC4CCCC4)n3)c2c1
Percent Effect (10 µM): 56.3%

Nc1cc(-c2cccnc2)on1
Percent Effect (50 µM): -0.8399%

CC(NS(=O)(=O)N(C)C)c1ccccc1 (stereo not drawn)
Percent Effect (50 µM): -35.13%

Cc1cccc(C(=O)Nc2c(C(=O)N(C)C)nn(C)c2C)c1
Percent Effect (10 µM): 18.52%

CN(C)S(=O)(=O)CCNC1CCCNC1 (stereo not drawn)
Percent Effect (50 µM): 23.13%

CC(N)c1ccc(N2CCCCC2=O)cc1 (stereo not drawn)
Percent Effect (50 µM): 3.622%

CC1(CCNC(=O)c2ccon2)OCCO1
Percent Effect (50 µM): 9.96%

CCCNC(=O)c1ccc(CN2CCCC2)cc1
Percent Effect (50 µM): 0.8478%

CCOc1ccc(Cl)cc1C(N)=O
Percent Effect (50 µM): -6.805%

Cc1ncc(CNCCO)c2cc(C(=O)c3ccc(Br)cc3)oc12.Cl
Percent Effect (10 µM): 76.96%

Cc1ccc(CN2Cc3nnn(C)c3C(COCc3ccccn3)C2)s1.O=C(O)C(F)(F)F.O=C(O)C(F)(F)F (stereo not drawn)
Percent Effect (10 µM): 13.37%

COCCN(CC(=O)N(C)C)c1ncccn1
Percent Effect (50 µM): 1.212%

Cn1nc(CNC(=O)C2CC2)cc1C1CC1
Percent Effect (10 µM): -6.984%

O=C(c1ccc2c(c1)OCO2)N1CCCC(n2cccn2)C1 (stereo not drawn)
Percent Effect (10 µM): 8.443%

CC(=O)c1sc(NCCc2ccccn2)nc1C
Percent Effect (50 µM): -25.25%

CNC(=O)NC(=O)CCN1CCCCC1
Percent Effect (50 µM): -8.963%

Cc1ccc(Oc2cc(F)ccc2O[C@@H]2CCC[C@@H](N)[C@H]2O)cc1
Percent Effect (10 µM): 82.52%

OCCOc1ccc(NCc2cccnc2)cn1
Percent Effect (10 µM): 0.5408%

CCCN1CCC(CNc2ncccc2F)C1 (stereo not drawn)
Percent Effect (50 µM): -12.03%

CCCc1ccc(C(=O)N[C@@H]2CCOC[C@H]2O)cc1
Percent Effect (50 µM): 64%

COCc1nnc(-c2ccc3c(c2)OCO3)o1
Percent Effect (50 µM): 23.78%

O=C(Nc1cccnc1)NC1CCN(c2ccccc2OC(F)F)C1 (stereo not drawn)
Percent Effect (10 µM): -3.215%

Cc1nn(CCO)c(NC(C)c2nccs2)c1C (stereo not drawn)
Percent Effect (50 µM): -2.968%

Cc1nn(C)cc1C(C)NC(=O)CNc1ccccc1 (stereo not drawn)
Percent Effect (50 µM): -0.7115%

O=C(NCCN1CCCCC1)c1cnccn1
Percent Effect (50 µM): 1.153%

O=C(CNC1(CO)CCOCC1)Nc1cccc(F)c1
Percent Effect (50 µM): -18.29%

CNC(=O)C1CCCN(C(=O)Cc2ccc(F)cc2)C1 (stereo not drawn)
Percent Effect (50 µM): -18.03%

CN(Cc1ccccc1)C(=O)CN1CCCC(Cn2cncn2)C1 (stereo not drawn)
Percent Effect (10 µM): -36.27%

Cc1cc(C)nc(NC(=O)c2ccncc2)c1
Percent Effect (50 µM): 31.27%

Cc1cccc(NS(=O)(=O)c2cc(C(=O)O)oc2C)c1
Percent Effect (10 µM): -16.73%

CC(=O)N1CCN(C(=O)CCC(C)C)CC1
Percent Effect (50 µM): -13.31%

CCCc1nc(NCCCn2ccnc2)c2c(n1)c(C)nn2CC
Percent Effect (10 µM): 67.95%

c1cnn(CCCNCCCn2cccn2)c1
Percent Effect (50 µM): 0.4357%

CC(C)c1cc(NC(=O)c2ccc(C(=O)NC(C)(C)C)cc2)[nH]n1
Percent Effect (10 µM): 9.105%

Cc1ccc(CC(=O)Nc2cc(C(C)C)n[nH]2)cn1
Percent Effect (10 µM): 86.76%

CCn1nc(C)c2nc(C)nc(NCCc3ccc(C)cc3)c21
Percent Effect (10 µM): 34%

NCc1cc(Br)c2c(c1)OCO2
Percent Effect (50 µM): 33.59%

O=C(NCc1csc(N2CCCC2)n1)C1CNCCO1 (stereo not drawn)
Percent Effect (50 µM): 26.16%

CNCc1ccc(N(C)C)nc1
Percent Effect (50 µM): -20.16%

O=C(Nc1nncs1)c1cccc(O)c1
Percent Effect (50 µM): -14.91%

Oc1cc(CCC2CCCCN2)cc(-c2ccncc2)c1 (stereo not drawn)
Percent Effect (10 µM): -0.7663%

Cc1c(C(=O)NC(C)C)nnn1Cc1ccccc1
Percent Effect (50 µM): 17.24%

CCN(CC)CC(N)=O
Percent Effect (50 µM): -6.066%

COC1CCN(CC(=O)Nc2ccc(C(N)=O)cc2)C1 (stereo not drawn)
Percent Effect (50 µM): -13.26%

CC(C)c1cc(NC(=O)c2ccncc2)[nH]n1
Percent Effect (10 µM): 64.12%

CCn1cc(S(=O)(=O)N2CCNCC2)c(C)n1
Percent Effect (50 µM): -15.85%

Cn1ccc(C(=O)N2CCOc3ccccc32)cc1=O
Percent Effect (50 µM): -11.87%

CCn1cc(C(=O)NCCCC(N)=O)c2ccccc21
Percent Effect (50 µM): -17.15%

CNC(=O)NCc1cccnc1OC1CCCC1
Percent Effect (50 µM): 56.84%

Cc1ccc(CN(CC(=O)N2CCNC2=O)C(C)C)s1
Percent Effect (50 µM): -25.32%

Brc1cc2c(cc1CN1CCCNCC1)OCO2
Percent Effect (50 µM): -4.823%

CCCc1nnc(NCc2cccnc2)o1
Percent Effect (50 µM): -5.41%

CCN1CC(C(=O)Nc2ccc(Br)cn2)CC1=O (stereo not drawn)
Percent Effect (50 µM): -17.13%

CNCC(=O)Nc1cc(F)cc(F)c1
Percent Effect (50 µM): 12.71%

NCc1ccc(CN2CCCCC2)cc1
Percent Effect (50 µM): 0.9541%

O=C(NCc1cccnc1)c1ccc(C(F)(F)F)nc1
Percent Effect (50 µM): 2.561%

O[C@@H]1CN(c2nc3ccccc3o2)CC[C@H]1c1ccc2c(c1)OCO2
Percent Effect (10 µM): 30.32%

CC(=O)N[C@H]1CCO[C@@H](c2cccc(NC(=O)c3cccc(F)c3)c2)C1
Percent Effect (10 µM): 20.53%

Cn1nc(C(=O)N2CCOCC2)c(Br)c1C(F)(F)F
Percent Effect (50 µM): 24.28%

CNS(=O)(=O)c1ncccc1N
Percent Effect (50 µM): -16.66%

NC(=O)C1CCN(CCOc2ccccc2F)CC1
Percent Effect (50 µM): -5.356%

NCC(=O)N1CCCC(CCc2ccc(F)cc2)C1 (stereo not drawn)
Percent Effect (50 µM): 31.97%

NC1CCC(N2C(=O)CCC2=O)CC1 (stereo not drawn)
Percent Effect (50 µM): 15.63%

Cc1ccc(C(=O)COC(=O)c2cccnc2N)cc1
Percent Effect (50 µM): -8.374%

O=C(NCCNc1ncccn1)C1CC(=O)N(Cc2ccco2)C1 (stereo not drawn)
Percent Effect (10 µM): 18.03%

CCOc1ccc(NC(=O)[C@H](C)N(C)C)cc1CO
Percent Effect (50 µM): 1.908%

O=C(CN1CCOCC1)N1CCCC(c2nnc[nH]2)C1 (stereo not drawn)
Percent Effect (50 µM): -8.944%

NC(=O)C1CCN(c2ncnc3ccsc23)CC1
Percent Effect (50 µM): 0.8525%

COCC(C)S(=O)(=O)N1CCCCC1 (stereo not drawn)
Percent Effect (50 µM): 6.357%

Cn1ncc2c(N3CCC3)nc(-c3ccncc3)nc21
Percent Effect (10 µM): -3.528%

O=C(c1ccc2c(c1)OCCCO2)N1CCCC(n2ccnc2)C1 (stereo not drawn)
Percent Effect (10 µM): -11.97%

COCC(=O)N1CCn2c(COc3cccnc3)cnc2C1C.O=C(O)C(F)(F)F (stereo not drawn)
Percent Effect (10 µM): 84.28%

CC(C)(C(=O)N1CCOCC1)c1ccccc1
Percent Effect (50 µM): -4.463%

Cc1nc2c(c(NCc3ccc(N)nc3)n1)CCCC2
Percent Effect (50 µM): 50.4%
